KB-3-1 cytotox – KB-3-1 parental cell cytotoxicity; KB-3-1 viability, CellTiter-Glo ATP luminescence, 72 h; Potency, µM (doses to about 46.1 µM), hits mostly cytotoxic; actives 1.4% (n = 400,000); AID 1347075; note: % is set by controls: 0 for no effect and ±100 for the full control effect; nearly all actives have a fitted effect of over 60% in size
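Using CellTiter-Glo luminescence, growth of non-resistant KB-3-1 adenocarcinoma cells is assessed 72 h after pin-tool compound addition at 37 °C. Normalized responses across the concentration series yield fitted curves.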
MCF10A rereplic – induces DNA re-replication in MCF 10a normal breast cells; MCF 10A DNA re-replication, Hoechst nuclear intensity, 48 h; Potency, µM (highest dose often 46.1 µM), for inactives: at the top dose activity, positive = re-replication, actives largely listed as activators; actives 2.9% (n = 350,000); AID 624296; note: % of control where 0% means no effect; nearly all actives have a fitted effect of over 50% in size
SW480 rereplic – DNA re-replication induction in SW480 cells | Potency, µM (doses to about 46.1 µM), for the others: at the highest dose re-replication activation, hits mostly activators | actives 1.8% (n = 340,000) | AID 624297 | SW480 DNA re-replication, Hoechst DNA content imaging, 48 h; note: % of control where 0% means no effect; nearly all actives have a fitted effect of over 55% in size
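250 cells/well; 23 nL cpd via pin tool; 48 hr, 37 C, 5% CO2; Hoechst 40 min; imager read of total nuclear intensity, ex 405/em 500-530 nm.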
HT1080-NT tox – kills 2HG-producing HT-1080-NT fibrosarcoma cells; HT-1080-NT fibrosarcoma viability, CellTiter-Glo ATP luminescence, 48 h; Potency, µM (highest dose often 46.1 µM), for the others: at the highest dose activity, negative = less viability, hits mostly cytotoxic; actives 1.6% (n = 360,000);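 note: NT is the 2HG producing partner of a matched IDH1 knockdown line; 0% = DMSO-treated cells and -100% = media-only wells without cells; nearly all actives have a fitted effect of over 55% in size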
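Toxicity toward the 2HG-producing NT line was scored as %Activity, normalised to DMSO and no-cell wells, from CellTiter-Glo luminescence after 48 hours' treatment.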
KB-V1 MDR tox – KB-V1 MDR subline cytotoxicity; KB-V1 MDR cells viability, CellTiter-Glo, 72 h; Potency, µM (top dose mostly 46.1 µM), most hits filed as cytotoxic; actives 3.4% (n = 400,000); AID 1347076; note: % is set by controls: 0 for no effect and ±100 for the full control effect; nearly all actives have a fitted effect of over 60% in size
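Potencies derive from concentration-effect curves fitted to normalized luminescence (CellTiter-Glo) of KB-V1 cells treated for 72 h at 37 degrees C in phenol-red-free DMEM containing 10% FBS.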
HT1080 IDH1KD tx – kills HT-1080 cells with IDH1 knockdown; HT-1080 IDH1 knockdown viability, ATP luminescence, 48 h; Potency, µM (titrated, usually from 46.1 µM), inactives show at the highest dose activity, negative = toxicity, hits mostly cytotoxic; actives 2% (n = 360,000); AID 686971;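 note: 0% = DMSO wells and -100% = cell-free medium wells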
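After a 2 h attachment period, IDH1KD HT-1080 cells took pin-transferred compound for 48 h at 37 °C; ATP-based luminescence after 10 min room-temperature reagent incubation reported viability.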
Starred values were filed as active, the others as inactive; ! = a repeat was not active; [ ] = remark or other dose. This is a sample that favours compounds with a hit; in the whole collection about 7.9% have one here. Calls come from the whole dose curve; as a rule, active = well fitted curve in the direction sought with a large enough effect; inconclusive = small, poorly fitted or top-dose-only effect, or another doubt; inactive = no such curve, though single readings can be large; an effect the other way counts as inactive or inconclusive. Potency is the fitted concentration of half-maximal effect.

How did O=C(NNC(=O)c1ccc(-c2ccccc2)cc1)Nc1ccc(F)cc1F do in these assays?
KB-3-1 cytotox: inactive; MCF10A rereplic: 5%; SW480 rereplic: -1%; HT1080-NT tox: -1%; KB-V1 MDR tox: inconclusive; HT1080 IDH1KD tx: 9%

Results for CNc1nc(Oc2cccc(NC(C)=O)c2)c2sccc2n1 ?
KB-3-1 cytotox: inactive; HT1080-NT tox: -4%; KB-V1 MDR tox: inactive; HT1080 IDH1KD tx: -2%

How did Cc1cc(N2CCN(C)CC2)ccc1NC(=O)c1ccc(-c2ccc(Cl)cc2)o1 do in these assays?
KB-3-1 cytotox: inactive; MCF10A rereplic: 1.2µM*; SW480 rereplic: 6%; HT1080-NT tox: 23µM*; KB-V1 MDR tox: inactive; HT1080 IDH1KD tx: 23µM*

What do the screens show for `Cc1ccnc2c(Cl)ccc(Cl)c12`?
KB-3-1 cytotox: inactive; KB-V1 MDR tox: inactive

How did COc1cc(NC(=O)Cn2nc(C(F)(F)F)c3c2CCC3)cc(OC)c1OC do in these assays?
KB-3-1 cytotox: 16µM*; KB-V1 MDR tox: inactive

How did O=C(c1cccc(Cl)c1)c1nn(-c2ccccc2)c(=O)cc1C(F)(F)F do in these assays?
KB-3-1 cytotox: inconclusive; MCF10A rereplic: -6%; SW480 rereplic: -5%; HT1080-NT tox: inconclusive; KB-V1 MDR tox: 23µM*; HT1080 IDH1KD tx: inconclusive

Results for O=C(Nc1ccc2c(c1)OCO2)c1ccc2c(c1)OCO2 ?
KB-3-1 cytotox: inactive; MCF10A rereplic: 0%; SW480 rereplic: 0%; HT1080-NT tox: -7%; KB-V1 MDR tox: inactive; HT1080 IDH1KD tx: 0%

What do the screens show for `O=[N+]([O-])c1ccc(S(=O)(=O)N(CCCN2CCOCC2)Cc2cccs2)cc1`?
KB-3-1 cytotox: inactive; MCF10A rereplic: 5%; SW480 rereplic: -71%; HT1080-NT tox: 10%; KB-V1 MDR tox: inconclusive; HT1080 IDH1KD tx: 4%

What do the screens show for `CSc1ccc(CN(C)CC(=O)NC(=O)NC(C)(C)C)cc1`?
KB-3-1 cytotox: inactive; MCF10A rereplic: 4%; SW480 rereplic: -1%; HT1080-NT tox: -9%; KB-V1 MDR tox: inactive; HT1080 IDH1KD tx: -3%

How did Cc1cc(C(=O)N/N=C/c2c(CO)cnc(C)c2O)c2ccccc2n1 do in these assays?
KB-3-1 cytotox: inconclusive; MCF10A rereplic: inconclusive; SW480 rereplic: inconclusive; HT1080-NT tox: inconclusive; KB-V1 MDR tox: inactive; HT1080 IDH1KD tx: 21µM*

How did O=C(CSc1nncn2c1cc1occc12)Nc1ccccc1C(F)(F)F do in these assays?
KB-3-1 cytotox: inactive; KB-V1 MDR tox: inactive

Results for COCCCNC(=O)c1cccc(NC(=O)c2ccccc2)c1 ?
KB-3-1 cytotox: inactive; MCF10A rereplic: inconclusive; SW480 rereplic: -16%; HT1080-NT tox: 0%; KB-V1 MDR tox: inconclusive; HT1080 IDH1KD tx: inconclusive

What do the screens show for `COc1ccc(C(=O)N/N=C/c2cc(Br)ccc2O)cc1OC`?
KB-3-1 cytotox: inconclusive; MCF10A rereplic: inconclusive; SW480 rereplic: inconclusive; HT1080-NT tox: inconclusive; KB-V1 MDR tox: 21µM*; HT1080 IDH1KD tx: inconclusive

How did CN(C)c1ccc(S(=O)(=O)NCC(=O)NCCOc2ccccc2F)cc1[N+](=O)[O-] do in these assays?
KB-3-1 cytotox: inactive; MCF10A rereplic: -2%; SW480 rereplic: inconclusive; HT1080-NT tox: -4%; KB-V1 MDR tox: inactive; HT1080 IDH1KD tx: -4%

Results for O=C(/C(=C/O)N=Nc1ccccc1)c1cccs1 ?
KB-3-1 cytotox: inactive; MCF10A rereplic: 13%; SW480 rereplic: 3%; HT1080-NT tox: 16µM*; KB-V1 MDR tox: inactive; HT1080 IDH1KD tx: inconclusive

Results for Cc1ccc2nc(-c3cccc(NS(C)(=O)=O)c3)cc(-c3ccccc3)c2c1 ?
KB-3-1 cytotox: inconclusive; MCF10A rereplic: inconclusive; SW480 rereplic: inconclusive; HT1080-NT tox: -2%; KB-V1 MDR tox: 18µM*; HT1080 IDH1KD tx: -22%

How did c1ccc(CCn2c(SCc3ccccc3)nnc2-c2ccncc2)cc1 do in these assays?
KB-3-1 cytotox: inactive; MCF10A rereplic: -3%; SW480 rereplic: -4%[9.22 µM]; HT1080-NT tox: -5%; KB-V1 MDR tox: inactive; HT1080 IDH1KD tx: -2%

How did CCCCn1c(NC(=O)c2ccccc2Cl)c(C#N)c2nc3ccccc3nc21 do in these assays?
KB-3-1 cytotox: inconclusive; MCF10A rereplic: 2.6µM*; SW480 rereplic: 16µM*; HT1080-NT tox: 5.8µM*; KB-V1 MDR tox: inconclusive; HT1080 IDH1KD tx: 9.2µM*

How did O=C(COC(=O)c1c2c(nc3ccccc13)/C(=C\c1ccco1)CC2)NC1CCCC1 do in these assays?
MCF10A rereplic: inconclusive; SW480 rereplic: 6.5µM*; HT1080-NT tox: 0%; HT1080 IDH1KD tx: -12%

Results for Cc1ccc(NC(=S)c2nc3ccccc3[nH]2)cc1 ?
KB-3-1 cytotox: inconclusive; MCF10A rereplic: inconclusive; SW480 rereplic: -5%; HT1080-NT tox: -10%; KB-V1 MDR tox: 23µM*; HT1080 IDH1KD tx: -23%

Results for Cc1nc2sccn2c(=O)c1CCN1CCC(=C(c2ccc(F)cc2)c2ccc(F)cc2)CC1 ?
KB-3-1 cytotox: inactive; MCF10A rereplic: 2.1µM*; SW480 rereplic: inconclusive; HT1080-NT tox: inconclusive; KB-V1 MDR tox: inconclusive; HT1080 IDH1KD tx: inconclusive

How did Cc1nc(-c2cc(C#N)c(=O)[nH]c2C)cs1 do in these assays?
KB-3-1 cytotox: inconclusive; MCF10A rereplic: -2%; SW480 rereplic: -6%; HT1080-NT tox: -15%; KB-V1 MDR tox: 4.6µM*; HT1080 IDH1KD tx: 4%

What do the screens show for `O=C(NC1CCCC1)c1sc(=S)n2c1[nH]c(=O)c1ccccc12`?
KB-3-1 cytotox: 12µM*; MCF10A rereplic: inconclusive; SW480 rereplic: inconclusive; HT1080-NT tox: -2%; KB-V1 MDR tox: inconclusive; HT1080 IDH1KD tx: -42%

What do the screens show for `COc1ccc(-n2c(SCC(=O)NCC3CCCO3)nc3n[nH]c(C)c3c2=N)cc1` (stereo not given)?
KB-3-1 cytotox: inactive; MCF10A rereplic: 14%; SW480 rereplic: 1%; HT1080-NT tox: -7%; KB-V1 MDR tox: inactive; HT1080 IDH1KD tx: -4%

What do the screens show for `N#CC1(N2CCN(C(=O)c3ccccc3)CC2)CCCCC1`?
KB-3-1 cytotox: inactive; MCF10A rereplic: -1%; SW480 rereplic: 3%; HT1080-NT tox: 0%; KB-V1 MDR tox: inactive; HT1080 IDH1KD tx: 0%
